# Results filed as inconclusive are left out. Active and inactive are the calls of the source. Unless noted, the call rests on the fitted dose curve; in most records, active means well fitted curve in the direction sought with a large enough effect; inconclusive means small, poorly fitted or top-dose-only effect, or another doubt; inactive means no such curve, though single readings can be large; an effect the other way counts as inactive or inconclusive.
# What was measured:
# [1] = qHTS drug screen for cell cycle checkpoint inhibitors in PARPi-resistant BRCA-mutant ovarian cancer cell lines. (AID 1963452; calls by dose curve); conditions: PEO1/OlaR viability, CellTiter-Glo luminescence, 96 h, stronger effect = lower value
# Procedure, shortened: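 PEO1, PEO4 and PEO1/OlaR ovarian cancer cells, 600 per well, exposed 96 h at 37C to a dilution series. Viability read by CellTiter-Glo luminescence, normalized to DMSO and empty wells; activity summarized as Z-AUC.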
# [2] = target: Cytochrome P450 2C19 (Homo sapiens) (UniProt P33261); test: qHTS for inhibitors of CYP2C19 against the NCATS DSHEA and TCM libraries (AID 1919974); conditions: CYP2C19 enzyme inhibition, luminescence qHTS; series mostly up to 18.8 µM;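 further: luminescence from luciferin released by CYP2C19 oxidation of a pro-luciferin substrate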; further: potency means the concentration at half of the fitted maximal effect
# Procedure, shortened: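 Isoform-specific enzyme and substrate levels; enzyme-free wells as background. Reaction: 1x NADPH regenerating system, 30-45 min, room temperature, shielded from light; luminescent detection reagent added, 30 min.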
# [3] = KB-3-1 P-gp reporter qHTS against the NCATS DSHEA and TCM libraries (AID 1919975); conditions: KB-3-1 parental cells, CellTiter-Glo luminescence viability, 72 h; series mostly up to 14.4 µM; further: 0% is about no effect
# Procedure, shortened: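 CellTiter-Glo luminescence viability readout; KB-3-1 parental cells, 500/well, attached ~4 h, then compound for ~72 h, 37C, 5% CO2. Bortezomib intraplate control.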
# [4] = target: Cytochrome P450 1A2 (Homo sapiens) (UniProt P05177); test: qHTS for inhibitors of CYPIA2 against the NCATS DSHEA and TCM libraries (AID 1919976); conditions: recombinant CYP1A2 enzyme activity, luminescence; series mostly up to 20.3 µM;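 further: light from luciferin formed by CYP1A2 from a pro-luciferin substrate; on the % scale 0 is the no-effect control and ±100 the full control effect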
# Procedure, shortened: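 Furafylline served as the plate control. Compounds met CYP1A2 and pro-luciferin substrate 15 min before NADPH regeneration solution (1x) was added; after 30-45 min at RT, P450-Glo reagent was added for 30 min and luminescence was measured.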
# [5] = qHTS Counterscreen for compound interference against the NCATS DSHEA and TCM libraries (AID 1919978); conditions: firefly luciferase detection reagent interference, luminescence;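 further: compounds preincubated with 1 µM D-luciferin or buffer before detection reagent; % of control where 0% means no effect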
# Procedure, shortened: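 Luminescence counterscreen for detection-kit interference: compounds at 19.5 nM–39.8 uM final, 15 min RT with 1 uM D-luciferin or buffer only; detection reagent added, 30 min RT, then read.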
# [6] = Dual reporter qHTS for agonist of Pregnane X Receptor (hPXR) against the NCATS DSHEA and TCM libraries: Fluorescence readout (AID 1920058); conditions: PXR dual reporter cells; series mostly up to 22 µM; further: 0% is about no effect
# Procedure, shortened: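 In this qHTS counter-read, reporter-bearing HepG2 cells in charcoal-stripped serum received substances for approximately 24 h before viability was assessed fluorometrically with CellTiter-Fluor.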
# [7] = target: Nuclear receptor subfamily 1 group I member 2 (Homo sapiens) (UniProt O75469); test: Dual reporter qHTS for agonist of Pregnane X Receptor (hPXR) against the NCATS DSHEA and TCM libraries: Luminescence readout (AID 1920059); conditions: hPXR dual reporter cells, luciferase luminescence agonist; series mostly up to 22 µM; further: 0% is about no effect
# Procedure, shortened: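 Luminescent PXR reporter read (ONE-Glo) after a CellTiter-Fluor viability read, following 24 h, 37C treatment of HepG2 cells stably carrying hPXR-Luc.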
# [8] = target: Nuclear receptor subfamily 1 group I member 2 (Homo sapiens) (UniProt O75469); test: Dual reporter qHTS for antagonist of Pregnane X Receptor (hPXR) against the NCATS DSHEA and TCM libraries: Luminescence Readout (AID 1920060); conditions: hPXR dual reporter cells, luciferase luminescence, antagonist mode; series mostly up to 22 µM;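 further: HepG2 cells carrying hPXR luciferase reporter stimulated with rifampicin at 2 µM; 0% is about no effect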
# Excerpt: Assay Development and Screening Technology Laboratory (ADST)
# National Center for Advancing Translational Sciences (NCATS), Rockville, MD
# National Institute of Health (NIH), Bethesda, Maryland
# Dietary Supplements and Natural Products have minor oversight of their safety and efficacy. We assembled a collection of Dietary Supplements and Natural Products (DSNP) as well as Traditional Chinese Medicinal (TCM) Plant extracts, which were screened against an in vitro panel of assays, including a liver cytochrome p450 enzyme panel, CAR/PXR signaling pathways, and P-gp transporter assays, to assess their activity. This pipeline facilitated the interrogation of Natural Product-Drug Interaction (NaPDI) through prominent metabolizing pathways. In addition, we compared the activity profiles of the DSNP/TCM substances with those of an approved drug collection. Many of the approved drugs have well-annotated mechanisms of action (MOA) while the MOAs for most of the DSNP and TCM samples remain unknown. Based on the premise that compounds with similar activity profiles tend to share similar targets or MOA, we clustered the library activity profiles to identify overlap with the NCATS Pharmaceutical Collection to predict the MOAs of the DSNP/TCM substances. Overall, we highlight four significant bioactivity profiles (measured by p-values) as examples of this prediction. To assess broad cytotoxicity, we employed screening against a HepG2 cell line. In addition, transporter-mediated drug interactions are utilized in the characterization of DDIs using a P-glycoprotein (P-gp) assays. To profile potential P-gp activity, a differential cell viability was measured against two cell lines: a parental KB-3-1 human cervical adenocarcinoma cell line and the drug-resistant subline KB-8-5-11 that overexpresses P-gp.
# To this end, we profiled both collections for potential CAR and/or PXR activity, employing a previously published 1536-well qHTS assay.
# [1] Lee TD, et al. A High-Throughput Screen of a Library of Therapeutics Identifies Cytotoxic Substrates of P-glycoprotein. Mol Pharmacol. Nov 2019;96(5):629-640. doi:10.1124/mol.119.115964
# For PXR luciferase reporter gene assays, we used hPXR-LucHepG2cells provided by Dr. Taosheng Chen (Department of Chemical Biology and Therapeutics, St. Jude Children's Research Hospital). Cells were cultured in EMEM supplemented with 10% fetal bovine serum, 100U/mL penicillin and 100ug/mL streptomycin, and 500ug/mL of geneticin.
# PROTOCOL TABLE (as described by Inglese J, Shamu CE and Guy RK. 2007)
# SEQUENCE No. (e.g., 1, 2, 3, etc.); PARAMETER (e.g., Cells, Incubation, Reagent, etc.); VALUE; DESCRIPTION.
# 1; Cells; 5 uL; hPXR-LucHepG2; white solid-bottom Greiner plate.
# 2; Incubation; 5h; 37C, 95% humidity, 5% CO2
# 3; Compounds and control; 23 nL; Kalypsis pintool (Wako USA).
# 4; Reagent; 1uL; rifampicin (RIF) in the antagonist mode.
# 6; Reagent; 1 uL; CellTiter-Fluor detection reagent.
# 7; Incubation; 1 hr; 37C, 5% CO2.
# 8; Read; Fluorescence; ViewLux plate reader.
# 9; Reagent; 4 uL; ONE-Glo Luciferase detection reagent.
# 10; Incubation; 30 min; room temperature.
# 11; Read; Luminescence; ViewLux plate reader.
# NOTES (numbers refer to Sequence numbers above)
# 1. Briefly, 5uL of hPXR-LucHepG2 cells in phenol red-free DMEM containing 5% charcoal-stripped FBS, 1 mM sodium pyruvate (Invitrogen), 2 mM L-glutamine (Invitrogen), and 100 U/mL penicillin and 100ug/mL streptomycin were dispensed using a BioRAPTR FRD at 4 x 10^5cells/mL (2000cells/well) in tissue culture-treated 1536-well white assay plates (GreinerBio-One).
# 2. Plates were incubated for 5h at 37C, 95% humidity, and 5% CO2 to allow for cell attachment.
# 3. Compounds (final concentration for most substances ranged from 15.6 nM to 45.9uM), positive SPA70 (final concentration range of 2.8 nM to 92uM for the antagonist mode), and cytotoxicity control tetraoctyl ammonium bromide (final concentration of 92uM) were transferred (23 nL) via pintool (Wako Automation).
# 4-5. […]
# [9] = Dual reporter qHTS for antagonist of Pregnane X Receptor (hPXR) against the NCATS DSHEA and TCM libraries: Fluorescence Readout (AID 1920061); conditions: PXR dual reporter cells, antagonist mode; series mostly up to 22 µM; further: 0% is about no effect
# Procedure, shortened: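 In antagonist mode, 2 uM rifampicin was added to hPXR-Luc HepG2 cells alongside test substances, incubated 24 h at 37 C; luminescence gave reporter activity, and CellTiter-Fluor fluorescence (405/540 nm) gave viability.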
# [10] = measured here: PEO1 parental Z-AUC
# Sequence of Nuclear receptor subfamily 1 group I member 2 (Homo sapiens) (O75469 whole entry, looked up): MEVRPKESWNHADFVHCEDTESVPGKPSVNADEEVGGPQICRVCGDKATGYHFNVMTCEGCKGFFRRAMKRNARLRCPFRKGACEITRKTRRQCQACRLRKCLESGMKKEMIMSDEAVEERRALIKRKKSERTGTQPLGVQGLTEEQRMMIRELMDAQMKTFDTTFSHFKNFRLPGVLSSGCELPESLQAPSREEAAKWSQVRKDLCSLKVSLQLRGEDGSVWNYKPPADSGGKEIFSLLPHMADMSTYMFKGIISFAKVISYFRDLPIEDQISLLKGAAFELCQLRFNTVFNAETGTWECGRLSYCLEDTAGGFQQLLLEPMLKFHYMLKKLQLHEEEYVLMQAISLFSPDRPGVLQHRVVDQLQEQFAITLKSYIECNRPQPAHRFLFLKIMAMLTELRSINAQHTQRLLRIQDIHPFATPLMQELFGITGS
# Sequence of Cytochrome P450 2C19 (Homo sapiens) (P33261 whole entry, looked up, canonical isoform): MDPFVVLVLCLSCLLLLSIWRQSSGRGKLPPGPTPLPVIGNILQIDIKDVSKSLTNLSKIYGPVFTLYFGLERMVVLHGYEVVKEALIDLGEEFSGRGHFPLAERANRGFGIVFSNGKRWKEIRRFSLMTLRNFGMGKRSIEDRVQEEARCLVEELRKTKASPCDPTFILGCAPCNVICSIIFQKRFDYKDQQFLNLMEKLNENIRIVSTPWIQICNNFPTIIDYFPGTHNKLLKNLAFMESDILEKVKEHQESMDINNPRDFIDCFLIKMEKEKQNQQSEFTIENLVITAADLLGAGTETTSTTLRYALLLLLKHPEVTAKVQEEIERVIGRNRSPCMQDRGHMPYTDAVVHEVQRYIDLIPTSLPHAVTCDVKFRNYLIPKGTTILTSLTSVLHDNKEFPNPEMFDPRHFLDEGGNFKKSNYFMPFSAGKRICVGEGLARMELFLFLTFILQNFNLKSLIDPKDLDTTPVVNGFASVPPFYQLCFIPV
# Sequence of Cytochrome P450 1A2 (Homo sapiens) (P05177 whole entry, looked up): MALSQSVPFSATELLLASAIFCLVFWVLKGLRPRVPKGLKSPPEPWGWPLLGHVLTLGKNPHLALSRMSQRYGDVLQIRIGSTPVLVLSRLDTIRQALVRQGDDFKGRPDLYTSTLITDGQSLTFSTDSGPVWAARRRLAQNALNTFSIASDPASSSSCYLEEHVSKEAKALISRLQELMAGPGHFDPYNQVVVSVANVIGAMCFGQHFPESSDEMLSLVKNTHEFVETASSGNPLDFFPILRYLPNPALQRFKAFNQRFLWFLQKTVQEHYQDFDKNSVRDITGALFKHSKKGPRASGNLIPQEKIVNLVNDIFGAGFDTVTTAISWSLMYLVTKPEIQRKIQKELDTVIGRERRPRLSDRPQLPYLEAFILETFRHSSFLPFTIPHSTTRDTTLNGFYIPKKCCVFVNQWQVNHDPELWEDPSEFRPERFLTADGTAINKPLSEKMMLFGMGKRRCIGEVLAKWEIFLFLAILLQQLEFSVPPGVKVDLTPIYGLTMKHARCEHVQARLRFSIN
compound,measurement,setting,value
CCCCc1nc2cc(/C=C/C(=O)NO)ccc2n1CCN(CC)CC,Z-AUC,[1],0.0461 (inactive)
same,Z-AUC,[1]; [10],-0.0677
same,Z-AUC,[1]; measured here: PEO4 Z-AUC,-0.293
CC#CC(=O)N1CCC[C@H]1c1nc(-c2ccc(C(=O)Nc3ccccn3)cc2)c2c(N)nccn12,Z-AUC,[1],-0.264 (inactive)
same,Z-AUC,[1]; [10],0.632
same,Z-AUC,[1]; measured here: PEO4 Z-AUC,0.342
OC[C@H]1O[C@@H](OC[C@H]2O[C@@H](OC/C=C/c3ccccc3)[C@H](O)[C@@H](O)[C@@H]2O)[C@@H](O)[C@@H]1O,Potency,[2],inactive
same,outcome,[3],inactive
same,Potency,[4],inactive
same,max response,[5],-0.863% (inactive)
same,outcome,[6],inactive
same,outcome,[7],inactive
same,outcome,[8],inactive
same,outcome,[9],inactive
C[C@@]12CC[C@@H]3[C@@](CC[C@H]4[C@@]3(C)CCC[C@@]4(C)C(=O)O)(CC1=O)C2,Potency,[2],14.1 µM (active)
same,outcome,[3],inactive
same,Potency,[4],inactive
same,max response,[5],0.713% (inactive)
same,outcome,[6],inactive
same,outcome,[7],inactive
same,outcome,[8],inactive
same,outcome,[9],inactive
COCCN1CCN(Cc2ccc(-c3n[nH]c4c3C(=O)c3c(NC(=O)NN5CCOCC5)cccc3-4)cc2)CC1,Z-AUC,[1],0.43 (inactive)
same,Z-AUC,[1]; [10],0.701
same,Z-AUC,[1]; measured here: PEO4 Z-AUC,0.00286
C[C@H]1[C@H](O)O[C@@H]2O[C@@]3(C)CC[C@H]4[C@H](C)CC[C@@H]1[C@@]24OO3,Z-AUC,[1],1.05 (inactive)
same,Z-AUC,[1]; [10],0.808
same,Z-AUC,[1]; measured here: PEO4 Z-AUC,1.02
CCN1CCN(Cc2ccc(NC(=O)c3ccc(C)c(/C=C/c4cnc5[nH]ccc5c4OC)c3)cc2C(F)(F)F)CC1,Z-AUC,[1],-1.16 (inactive)
same,Z-AUC,[1]; [10],-1.48
same,Z-AUC,[1]; measured here: PEO4 Z-AUC,-1.42
CN1CCN(C2CCC(n3cc(-c4ccc(Oc5ccccc5)cc4)c4c(N)ncnc43)CC2)CC1 (stereo unspecified),Z-AUC,[1],-1.03 (inactive)
same,Z-AUC,[1]; [10],-1.14
same,Z-AUC,[1]; measured here: PEO4 Z-AUC,-0.439
O=C(c1ccc(/C=C/c2n[nH]c3ccccc23)cc1)N1CCNCC1,Z-AUC,[1],-0.885 (inactive)
same,Z-AUC,[1]; [10],-0.223
same,Z-AUC,[1]; measured here: PEO4 Z-AUC,-0.438
Cc1cc(OCc2nnc(SC3CCCC3)n2-c2cccnc2)ccc1-c1ccc(S(C)(=O)=O)cc1,Z-AUC,[1],-1.33 (inactive)
same,Z-AUC,[1]; [10],-3
same,Z-AUC,[1]; measured here: PEO4 Z-AUC,-2.2
CCOc1cc(C(=O)N2CCC(N3CCN(C)CC3)CC2)ccc1Nc1ncc2c(n1)N(C1CCCC1)c1ccccc1C(=O)N2C,Z-AUC,[1],-1.32 (inactive)
same,Z-AUC,[1]; [10],0.31
same,Z-AUC,[1]; measured here: PEO4 Z-AUC,-0.487
c1cn2cc(-c3ccc4cn[nH]c4c3)nc(Nc3ccc(N4CCOCC4)cc3)c2n1,Z-AUC,[1],-0.306 (inactive)
same,Z-AUC,[1]; [10],-0.0182
same,Z-AUC,[1]; measured here: PEO4 Z-AUC,0.447
